This passage reports activation factor results from PubChem BioAssay AID1016 (Sanford-Burnham Center for Chemical Genomics, 2008).

Out of some 200,000 compounds screened, about 330 (0.17%) were called active.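 Rule for the calls: active = activation factor of 2 or more at 20 µM, a signal rise over negative controls twice the positive control's; inactive = the rest.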 The full list was thinned out, with actives kept by preference.

In this test the test system is alkaline phosphatase, intestinal [Bos taurus]. The test can be described thus: IAP enzyme activity enhancers – biochemical, bovine IAP, CDP-star luminescence, primary screen (AID 1016). The following applies: purified bovine IAP, 30 min, at 20 µM, hits give high values.
Turning to `Cc1cc(C)cc(NC(=S)NC2CC3CCCC(C2)N3Cc2cccs2)c1` (stereo not given), the activation factor is 3 (active).

On to `CN(C)C(=O)Oc1ccc(OCc2cccc[n+]2C)cc1`, for which the activation factor is 1 (inactive).

Turning to `CN(C)CC1CCCCC1OC(=O)c1ccc(Cl)c(Cl)c1` (stereo not given), the activation factor is 1 (inactive).

As for `CCOC(=O)C1SC2(C(F)(F)C(F)F)CC1(O)c1c(c(OC)c3occc3c1OC)O2` (stereo not given), the activation factor is 0.9 (inactive).

Regarding `COP(=O)(OC)C(NC(=O)c1ccc(C)cc1)C(Cl)(Cl)Cl` (stereo not given), the activation factor was 0.8 (inactive).
